AddAB inh = growth inhibition of E. coli expressing H. pylori AddAB, primary screen, AddAB inhibitor project, absorbance; inhibition, % at 11.9 µM; 330,000 tested, 0.29% active; AID 435030, 2010; in the data active means inhibition above about 12%
E coli growth-1 = E. coli V3065 growth inhibition, primary screen, counter-screen for AddAB inhibitor project, absorbance, OD600. 18 h. inhibition, % at 11.9 µM. 330,000 tested, 0.27% active;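 active means inhibition above the campaign's mean inhibition across all tested compounds plus 3 SD, cut at about 9.9% in these data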;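 further: uninfected addAB+ strain grown without phage in ampicillin broth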
phage Ecoli inh = growth loss of phage-infected E. coli, primary screen, RecBCD inhibitor project, absorbance, with phage, HTS. 360,000 tested, 0.26% active. inhibition, % at 11.9 µM; in the data active means inhibition above about 11%
E coli growth-2 = E. coli growth inhibition, primary screen, OD600; Escherichia coli growth, 23 h; active compounds read low; OD600 absorbance (no concentration beside the values); 330,000 tested, 0.21% active; AID 1053175, 2014;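 active means OD600 absorbance below the run mean of sample wells minus 3.6 SD, in any replicate, cut at about 0.56 in these data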
Tat export inh = E. coli Tat export inhibitors, primary screen, MC4100, TorA-mCherry reporter, fluorescence, single point; 340,000 tested, 0.036% active; inhibition, % at 10 µM; AID 488895, 2010;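 active means mean replicate inhibition at least 50% and at least half of replicates individually reaching 50%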;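 further: exported cargo escapes ClpAP degradation while cytoplasmic cargo is degraded and loses fluorescence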
AddAB confirm = growth loss of phage-infected E. coli expressing H. pylori AddAB, confirmation, AddAB inhibitor project, absorbance, E. coli V3065, T4 phage, triplicate; shares compounds with AddAB inh; OD; T4 phage with gene 2 nonsense mutations; inhibition, % at 11.9 µM; 880 tested, 64% active;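 active means mean inhibition above a set limit taken from the earlier primary screen, cut at about 13% in these data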;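 further: higher means less bacterial growth since AddAB block lets phage replicate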
RecBCD counter = growth loss of RecBCD+ E. coli with mutant T4 phage, counter-screen for AddAB inhibitor project, absorbance, V66 E. coli. shares compounds with AddAB inh. OD growth. inhibition, % at 11.9 µM. 880 tested, 73% active;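 active means mean inhibition above the mean of solvent-only control wells plus 3 SD, cut at about 4% in these data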;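 further: optical density read after an 18 h incubation at 37 °C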
Bact viability = bacterial viability inhibition counter-screen, confirmation, counter-screen for AddAB inhibitor project, absorbance. absorbance (AddAB counterscreen). inhibition, % at 11.9 µM. shares compounds with AddAB inh. 880 tested, 35% active; in the data active means inhibition above about 25%
Numbers stand for hits; i = inactive; nt = not tested or not shown. In the library only some 0.5% were active in any assay of this set; here they are far more common.

SMILES	AddAB inh	E coli growth-1	phage Ecoli inh	E coli growth-2	Tat export inh	AddAB confirm	RecBCD counter	Bact viability
Cc1cc(C(=O)N2CCN(c3cc(Cl)ccc3C)CC2)on1	127	i	i	i	i	i	i	i
COc1ccc(OC)c(C2C/C(=N/O)C(C)C(c3cc(OC)ccc3OC)N2)c1 (configuration not stated)	nt	nt	i	nt	i	nt	nt	nt
COc1ccc(CNC(=O)CC2C(=O)N(C3CCCCC3)CC2Cc2ccccc2)cc1 (configuration not stated)	nt	nt	nt	i	nt	nt	nt	nt
CC1OC2(C)OC(=N)C1(C#N)C(C#N)(C#N)C2c1ccccc1 (configuration not stated)	37	23	i	i	i	i	i	i
O=[N+]([O-])c1cc(O)c2ncccc2c1	14	16	i	0.13	nt	34	8.9	i
COc1c(F)cccc1C1=CC(=O)CC(c2ccc3c(c2)OCO3)C1 (configuration not stated)	nt	nt	nt	i	nt	nt	nt	nt
O=C(N/N=C\c1cccc(F)c1)c1ccc(Cn2cc(Br)c([N+](=O)[O-])n2)o1	27	19	i	nt	i	54	7.7	41
COc1cnc(-c2ccccn2)nc1Sc1ccccc1	14.2	i	i	i	i	i	i	i
Cc1ccc(CCNC(=O)c2cc(S(=O)(=O)N3CCOCC3)cn2C)cc1	i	i	i	i	i	nt	nt	nt
Cc1ccc(-n2[nH]c(C)c(C=Nc3ccc(S(=O)(=O)Nc4nccs4)cc3)c2=O)cc1C	i	i	i	i	i	nt	nt	nt
NC1C2CN(c3nc4c(cc3F)c(=O)c(C(=O)O)cn4-c3ccc(F)cc3F)CC12 (configuration not stated)	100.2	97.6	nt	0.0445	109.2	98.7	99.6	100.6
COC(=O)[C@@]1(Cc2ccc(F)cc2)C2c3cc(C(=O)N(C)C)n(Cc4nc5ccccc5[nH]4)c3CC2CN1C(=O)c1ccccc1 (some centres not stated)	nt	nt	nt	i	nt	nt	nt	nt
CCC(C)C(NC(=O)Nc1ccc(C(C)=O)cc1)C(=O)OC (configuration not stated)	nt	nt	nt	i	nt	nt	nt	nt
CC1(C)OC(=O)C(=NNc2ccc(O)cc2)C(=O)O1	15.8	i	i	i	i	17.0	i	i
O=[N+]([O-])c1ccc(-[n+]2ccc3ccccc3c2)c([N+](=O)[O-])c1	i	i	i	0.45	i	nt	nt	nt
CCCNC(=O)c1ccc2c(=O)c(O)c(-c3ccc(OC)cc3)[nH]c2c1	18.1	16.4	nt	i	i	i	12.7	i
Nc1ncnc2c1ncn2C1CCCO1 (configuration not stated)	i	i	i	i	i	nt	nt	nt
CC(=O)NC(c1cc(F)c2cccnc2c1O)C1CC1 (configuration not stated)	i	i	i	i	i	nt	nt	nt
CC(NC(=O)CN1CCOCC1)c1ccc(F)cc1 (configuration not stated)	15	16	i	i	i	i	i	i
CCn1cc(C(=O)O)c(=O)c2cnc(N3CCN(C(=S)Nc4ccccc4Cl)CC3)nc21	97	84	i	i	i	98	i	32
COc1ccccc1Nc1nc(Cl)nc(NC(C)(C)C)n1	96	79	i	i	i	i	i	i
CC1CN(C(C)CO)C(=O)c2cc(NC(=O)CCN3CCOCC3)ccc2OC1CN(C)C(=O)Nc1ccccc1 (configuration not stated)	nt	nt	nt	i	nt	nt	nt	nt
CCN1CC2C3C(=O)N(Cc4ccccc4)C(=O)C3[C@](CC)(C1=O)N2C(=O)c1ccc(C(F)(F)F)cc1 (some centres not stated)	nt	nt	nt	i	nt	nt	nt	nt
Cc1cccc2cc(C#N)c(N3CCC(O)CC3)nc12	13	i	i	i	i	i	i	i
Fc1ccccc1-n1cn[nH]c1=S	95.1	53.1	i	i	i	i	i	i
SMILES	AddAB inh	E coli growth-1	phage Ecoli inh	E coli growth-2	Tat export inh	AddAB confirm	RecBCD counter	Bact viability
CC(=O)OCC1=C(C(=O)OC(C)(C)C)N2C(=O)[C@@H](NC(=O)Cc3ccccc3)[C@H]2SC1	nt	nt	i	i	i	nt	nt	nt
COc1cc(/C=N\NC(=O)c2ccc(Cn3cc(Br)c([N+](=O)[O-])n3)o2)cc(OC)c1O	44	23	i	nt	i	52	5.6	39
CCC(CC)C1C(C#N)=C(N)Oc2cc(C)oc(=O)c21 (configuration not stated)	i	i	i	i	i	nt	nt	nt
CON=C(C(=O)NC1C(=O)N2C(C(=O)O)=C(COC(C)=O)CSC12)c1csc(N)n1 (configuration not stated)	nt	nt	nt	0.063	nt	nt	nt	nt
O=C1Nc2ccccc2C(=O)N2C1C1C(=O)N(Cc3ccccc3)C(=O)C1C2c1cccc(Br)c1 (configuration not stated)	nt	nt	nt	i	nt	nt	nt	nt
Cn1cc(S(=O)(=O)N2CCOCC2)cc1C(=O)NCCc1ccccc1	98.6	98.8	nt	i	i	i	i	i
COc1ccccc1C(=O)Nc1ccc(S(=O)(=O)Nc2nccs2)cc1	i	i	i	i	i	nt	nt	nt
S=C(NCc1ccccc1Cl)Nc1ccccc1Cl	i	i	i	i	i	nt	nt	nt
COc1ccc(C(=O)N2CCOC2CNC(=O)C(=O)NCc2ccc3c(c2)OCO3)cc1 (configuration not stated)	i	i	i	0.51	i	nt	nt	nt
CCCCCCOC(=O)C[N+](C)(C)CCOC1CC2CCC1(C)C2(C)C (configuration not stated)	i	i	i	i	i	nt	nt	nt
CCc1ccc(C(=O)/C=C/Nc2ccc(S(=O)(=O)Nc3onc(C)c3C)cc2)cc1	14.2	i	i	i	i	i	i	i
O=C(CN1C(=O)S/C(=C\c2ccc(Cl)cc2)C1=O)NNC(=O)c1ccccc1O	16	i	i	i	i	i	5.5	i
CCNc1c([N+](=O)[O-])c(=O)oc2ccccc12	12.6	i	i	i	i	29.2	i	i
O=C(O)c1ccc(NC(=S)NCc2ccccc2)cc1	i	i	i	i	i	nt	nt	nt
CCOc1ccc(NC(=O)C(NC(=O)c2ccccc2)C(C)CC)cc1 (configuration not stated)	nt	nt	nt	i	nt	nt	nt	nt
Cc1cccc(C2C3C(=O)N(Cc4ccccc4)C(=O)C3[C@]3(Cc4ccccc4)C(=O)N(c4cccc(F)c4)C(=O)N23)c1 (some centres not stated)	nt	nt	nt	i	nt	nt	nt	nt
Cn1c(OCc2cccnc2)nc2c1c(=O)n(Cc1ccc(Br)cc1)c(=O)n2C	22.9	84.3	i	i	i	i	i	i
COc1ccc2[nH]c(C)c(CCN3C(=O)C4CC=CCC4C3=O)c2c1 (configuration not stated)	i	i	i	i	i	nt	nt	nt
